This is an account of results in the supplement of paper PMC6522484.

Experiment [1] has as its system DLD1. In words: cell viability (CellTiter-Glo) relative to plate median (fraction of plate median); higher = more viable cells. The following applies: 5 µM; treatment time 24 h; reporter: 7TFP. An outline of the steps:
(§1)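 Signals from firefly luciferase or CellTiterGlo readouts were normalised well by well to the plate median using webcellHTS2, additively and with no log transformation. They came from colorectal cancer cell lines stably holding lentiviral TCF/Wnt firefly luciferase reporters (7TFP or TCF4/Wnt), treated with library compounds at a final 5 µM for 24 h. The mean of two independent replicates is given.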

A further experiment deals with HCT116. The experiment is described as above. The following applies: 5 µM; treatment time 24 h; reporter: TCF4/Wnt. An outline of the steps: as §1
Experiment [2] concerns SW480. The description is as above. The following applies: 5 µM; treatment time 24 h; reporter: 7TFP. The gist of the method:
as §1

Experiment [3] has as its system DLD1. Kind of experiment: TCF/Wnt firefly luciferase reporter signal relative to plate median (fraction of plate median); higher = higher Wnt reporter signal. The following applies: 5 µM; treatment time 24 h; reporter: 7TFP. An outline of the steps:
as §1
A general note: A reporter such as luciferase makes a cellular process visible.

Experiment [4] deals with SW480. The description is as above. To be noted: 5 µM; treatment time 24 h; reporter: 7TFP. The gist of the method:
as §1

± gives the standard deviation of the averaged measurements.

In the case of `CCCCNC(=O)NS(=O)(=O)c1ccc(C)cc1`, the cell viability was determined as 0.85 ± 0.14 in the experiment with DLD1 [1], 0.982 ± 0.054 in the experiment with HCT116 and 0.987 ± 0.033 with SW480 [2]. The figures for the “TCF/Wnt firefly luciferase reporter signal” value with DLD1 [3] and in the experiment on SW480 [4] were 0.931 ± 0.097 and 1.005 ± 0.0071, respectively.
Regarding `COC(=O)C(O)c1ccccc1` (stereo not given), the cell viability is 1.04 ± 0.021 in the experiment with DLD1 [1], 1.11 in the experiment on HCT116 and 1.07 ± 0.035 in the experiment with SW480 [2]. Moreover, the entries for the “TCF/Wnt firefly luciferase reporter signal” value in the experiment with DLD1 [3] and in the experiment with SW480 [4] were 1.04 ± 0.042 and 0.876 ± 0.019, respectively.
For `CC(=O)O[C@@](C)(CCC=C(C)C)C1CC=C(C)CC1` (stereo not given in full) the same measures were 0.974 ± 0.066, 1.02 ± 0.021, 0.993 ± 0.067, 0.9845 ± 0.0021 and 1.08 ± 0.028.
With `COc1cc(O)cc(OC)c1OC`, the cell viability with DLD1 [1] is 1.01 ± 0.019; with HCT116, 1.01 ± 0.015; in the experiment on SW480 [2] it was 0.942 ± 0.074. The “TCF/Wnt firefly luciferase reporter signal” value in the experiment on DLD1 [3] came to 0.941 ± 0.021; with SW480 [4], 0.978 ± 0.0028.
Regarding `C[C@]12C=CC(=O)C=C1CC[C@@H]1[C@@H]2C(=O)C[C@@]2(C)[C@H]1CC[C@]2(O)C(=O)CO`, the cell viability in the experiment with DLD1 [1] was 1 ± 0.085; in the experiment with HCT116, 1.125 ± 0.0071; with SW480 [2], 1.07 ± 0.057. Moreover, the “TCF/Wnt firefly luciferase reporter signal” value in the experiment with DLD1 [3] worked out at 1.035 ± 0.0071; with SW480 [4] it was 0.91 ± 0.17.
Take `O=C(C1CCCCC1)N1CC(=O)N2CCc3ccccc3C2C1` (stereo not given): the cell viability in the experiment on DLD1 [1] came to 0.9955 ± 0.0064; in the experiment with HCT116, 0.984 ± 0.037; in the experiment with SW480 [2], 0.98 ± 0.042. Besides, the figures for the “TCF/Wnt firefly luciferase reporter signal” value in the experiment on DLD1 [3] and with SW480 [4] were 1.02 ± 0.034 and 0.918 ± 0.12, respectively.
